Results: PubChem BioAssay (Tox21)
Unmarked numbers belong to inactive results. Results filed as inconclusive are left out. A call without a number means that no potency is given here. Active and inactive are the calls of the source. Unless noted, the call rests on the fitted dose curve.

Columns and labels:
[1] = Nuclear factor erythroid 2-related factor 2/antioxidant responsive element (Nrf2/ARE) small molecule agonists: qHTS cell viability counter screen in human keratinocytes (AID 1919968; active means well fitted curve in the direction sought with a large enough effect in the repeat runs; an effect the other way counts as inactive or inconclusive; further: nearly all actives have a fitted effect of over 55% in size)
In short: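 Seed 1,500 KeratinoSens cells per well, then incubate 5 h at 37 C/5% CO2. Add compounds in DMSO and incubate 23 h. Add CellTiter-Fluor, wait 1 h and read fluorescence.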

[2] = molecular target: Gonadotropin-releasing hormone receptor (Homo sapiens) (UniProt P30968); assay: Human gonadotropin-releasing hormone receptor (GnRHR) small molecule agonists, calcium flux assay in GnRHR-HEK293 cells (AID 1920063); further: nearly all actives have a fitted effect of over 35% in size
Chain of Gonadotropin-releasing hormone receptor (Homo sapiens) (P30968 whole entry, looked up): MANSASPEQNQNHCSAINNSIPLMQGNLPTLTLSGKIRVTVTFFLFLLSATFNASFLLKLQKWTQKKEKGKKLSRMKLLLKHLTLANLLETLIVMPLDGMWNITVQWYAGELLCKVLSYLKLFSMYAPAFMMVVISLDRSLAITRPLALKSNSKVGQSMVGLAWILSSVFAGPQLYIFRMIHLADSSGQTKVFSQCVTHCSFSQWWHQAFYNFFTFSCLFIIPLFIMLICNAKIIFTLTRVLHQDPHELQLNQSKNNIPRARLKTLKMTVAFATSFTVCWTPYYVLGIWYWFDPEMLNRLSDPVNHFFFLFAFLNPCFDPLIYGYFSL
In short: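 Cells: HEK293 stably expressing human GnRHR. Steps: overnight (18 h) culture, 1 h calcium dye loading at 37 C, compound addition, kinetic fluorescence read at 480/540 nm. Each compound tested at 15 concentrations in triplicate.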

[3] = molecular target: KiSS-1 receptor (Homo sapiens) (UniProt Q969F8); assay: Human kisspeptin (KISS1R) small molecule agonists, calcium flux assay in KISS1R-HEK293 cells (AID 1920064; active means well fitted curve in the direction sought with a large enough effect in the repeat runs; an effect the other way counts as inactive or inconclusive)
Chain of KiSS-1 receptor (Homo sapiens) (Q969F8 whole entry, looked up): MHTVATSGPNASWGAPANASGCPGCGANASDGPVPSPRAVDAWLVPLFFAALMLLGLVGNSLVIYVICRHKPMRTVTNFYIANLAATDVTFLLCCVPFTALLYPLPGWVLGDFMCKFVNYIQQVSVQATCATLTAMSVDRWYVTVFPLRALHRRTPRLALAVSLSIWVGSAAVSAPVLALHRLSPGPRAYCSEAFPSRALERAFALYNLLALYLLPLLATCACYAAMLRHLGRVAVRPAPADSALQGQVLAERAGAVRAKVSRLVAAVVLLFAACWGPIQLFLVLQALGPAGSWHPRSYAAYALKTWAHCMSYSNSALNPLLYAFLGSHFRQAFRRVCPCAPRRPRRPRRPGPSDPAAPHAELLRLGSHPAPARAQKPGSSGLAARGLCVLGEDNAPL
In short: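 Cells plated and incubated 18 h; dye added, 1 h at 37 C; compounds in DMSO pinned in; signal read at 480/540 nm every second for 3 min. Each compound tested at 15 concentrations in triplicate.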

[4] = G protein-coupled receptor (GPCR) small molecule agonists, calcium flux assay: HEK293 wild type cell line counter screen (AID 1920065)
In short: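 Counter-screen of the Tox21 10K library for non-specific calcium release: dye-loaded cells received compounds in DMSO and were monitored by kinetic fluorescence (480/540 nm, 3 min). Fifteen concentrations, run in triplicate.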

[5] = p53 small molecule agonists, cell-based qHTS assay with human liver microsomes (AID 1963577);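 further: p53 response element beta-lactamase reporter cells with liver microsomes plus NADPH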
In short: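 HLM-supplemented p53RE-bla reporter assay: 16 h compound exposure at 37 C, microsomes and NADPH each 0.5 mg/mL final, read by fluorescence intensity.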

[6] = p53 small molecule agonists, cell-based qHTS assay with rat liver microsomes (AID 1963578)
In short: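 Quantitative HTS of the Tox21 10K library: p53RE-bla cells, rat liver microsomes plus NADPH at 0.5 mg/mL final each, 16 h at 37 C, beta-lactamase fluorescence detection.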

[7] = p53 small molecule agonists, cell-based qHTS assay with human liver microsomes: qHTS cell viability counter screen (AID 1963579); further: nearly all actives have a fitted effect of over 45% in size; further: potency means the concentration at half of the fitted maximal effect
In short: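 Viability of p53RE-bla cells is measured as CellTiter-Glo luminescence following a 16 h, 37 C incubation with compound, liver microsomes from human donors and NADPH.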

[8] = p53 small molecule agonists, cell-based qHTS assay with rat liver microsomes: qHTS cell viability counter screen (AID 1963580); further: nearly all actives have a fitted effect of over 45% in size
In short: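 Intracellular ATP, by CellTiter-Glo luminescence, defines viability. HCT-116 p53RE-bla cells, 4,000 per well, were compound-treated in the presence of rat liver microsomes and NADPH for 16 h at 37 C.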

[9] = p53 small molecule agonists, cell-based qHTS assay: qHTS cell viability counter screen (AID 1963581); further: nearly all actives have a fitted effect of over 45% in size
In short: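 Cells: HCT-116 with p53 response element-driven beta-lactamase. Treatment: 16 h, 37 C, compounds in DMSO. Read: CellTiter-Glo luminescence after 30 min RT.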

[10] = p53 small molecule agonists, cell-based qHTS assay (AID 1963582; active means well fitted activation curve with a large enough effect in the signal ratio in the repeat runs, not every such curve was filed as active; the % refers to the signal ratio)
In short: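 Quantitative HTS in p53RE-bla cells: after a 5 h settling period, compounds delivered in DMSO were left on cells for 16 h at 37 C, and reporter induction was measured as fluorescence following 2 h substrate loading.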

[11] = molecular target: 5-hydroxytryptamine receptor 2A (Homo sapiens) (UniProt P28223); assay: 5-hydroxytryptamine receptor 2A (HTR2A) small molecule antagonists, cell-based qHTS assay (AID 1963586); further: nearly all actives have a fitted effect of over 45% in size; further: potency means the concentration at half of the fitted maximal effect
Chain of 5-hydroxytryptamine receptor 2A (Homo sapiens) (P28223 whole entry, looked up): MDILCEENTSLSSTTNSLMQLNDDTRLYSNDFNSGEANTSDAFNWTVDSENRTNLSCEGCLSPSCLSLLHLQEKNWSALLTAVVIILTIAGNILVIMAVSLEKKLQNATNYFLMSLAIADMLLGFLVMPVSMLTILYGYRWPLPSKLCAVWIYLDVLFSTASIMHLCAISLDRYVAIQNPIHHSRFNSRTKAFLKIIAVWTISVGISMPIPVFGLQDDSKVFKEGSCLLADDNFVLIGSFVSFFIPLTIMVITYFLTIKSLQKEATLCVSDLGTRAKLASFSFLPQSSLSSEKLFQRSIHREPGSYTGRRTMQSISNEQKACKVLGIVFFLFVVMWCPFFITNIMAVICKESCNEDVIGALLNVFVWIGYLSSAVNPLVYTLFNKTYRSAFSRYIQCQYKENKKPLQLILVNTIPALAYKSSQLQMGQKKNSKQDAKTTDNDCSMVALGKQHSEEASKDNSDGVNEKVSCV
In short: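 Antagonist-mode intracellular calcium assay: DOI (4 nM) added after 5 min compound pre-incubation at room temperature to dye-loaded HTR2A-CHO cells. Fluorescence followed for 3 min, sampled every second.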

[12] = molecular target: 5-hydroxytryptamine receptor 2A (Homo sapiens) (UniProt P28223); assay: 5-hydroxytryptamine receptor 2A (HTR2A) small molecule agonists, cell-based qHTS assay (AID 1963587); further: nearly all actives have a fitted effect of over 30% in size
In short: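 Kinetic calcium-flux fluorescence (2 min, 1 sec intervals) after compound addition in agonist mode. HTR2A-CHO cells were cultured 18 h, then dye-loaded 1 h at 37 C.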

[13] = molecular target: Muscarinic acetylcholine receptor M1 (Homo sapiens) (UniProt P11229); assay: Cholinergic receptor muscarinic 1 (CHRM1) small molecule antagonists, cell-based qHTS assay (AID 1963588); further: nearly all actives have a fitted effect of over 40% in size
Chain of Muscarinic acetylcholine receptor M1 (Homo sapiens) (P11229 whole entry, looked up): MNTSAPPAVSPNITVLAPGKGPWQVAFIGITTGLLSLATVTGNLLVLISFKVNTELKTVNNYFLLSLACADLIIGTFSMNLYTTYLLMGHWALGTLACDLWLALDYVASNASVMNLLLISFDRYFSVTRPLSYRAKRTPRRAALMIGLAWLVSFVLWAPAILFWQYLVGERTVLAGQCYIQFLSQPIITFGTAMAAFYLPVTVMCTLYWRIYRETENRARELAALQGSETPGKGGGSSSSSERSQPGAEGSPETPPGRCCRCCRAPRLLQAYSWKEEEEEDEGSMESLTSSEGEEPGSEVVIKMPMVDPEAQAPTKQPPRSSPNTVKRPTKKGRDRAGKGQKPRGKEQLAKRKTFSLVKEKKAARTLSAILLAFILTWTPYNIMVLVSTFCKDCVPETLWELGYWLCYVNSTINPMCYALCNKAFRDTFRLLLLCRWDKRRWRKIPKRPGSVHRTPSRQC
In short: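 CHRM1-CHO calcium-flux assay, antagonist mode. Cells were seeded 18 h, dye-loaded 1 h at 37 C and given compound for 5 min at RT, then acetylcholine was added at 50nM. FDSS fluorescence was read 3 min; 15 concentrations, three runs.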

[14] = molecular target: Muscarinic acetylcholine receptor M1 (Homo sapiens) (UniProt P11229); assay: Cholinergic receptor muscarinic 1 (CHRM1) small molecule agonists, cell-based qHTS assay (AID 1963589); further: nearly all actives have a fitted effect of over 35% in size
In short: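 Agonist-mode qHTS in CHO cells stably carrying human muscarinic M1. Intracellular calcium is tracked by fluorescence every second after compound transfer; each compound runs at 15 concentrations in three independent runs.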

[15] = cAMP Responsive Elements (CRE) small molecule agonists, cell-based qHTS assay (AID 1963590)
In short: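 Agonist mode qHTS in CRE-bla HEK 293T cells: compounds dosed from DMSO for 3 h at 37 C/5% CO2, followed by LiveBLAzer B/G FRET substrate for 2 h at room temperature.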

[16] = molecular target: Beta-2 adrenergic receptor (Homo sapiens) (UniProt P07550); assay: Adrenergic beta2 receptor (ADRB2) small molecule antagonists, cell-based qHTS assay (AID 1963592); further: nearly all actives have a fitted effect of over 50% in size; further: potency means the concentration at half of the fitted maximal effect
Chain of Beta-2 adrenergic receptor (Homo sapiens) (P07550 whole entry, looked up): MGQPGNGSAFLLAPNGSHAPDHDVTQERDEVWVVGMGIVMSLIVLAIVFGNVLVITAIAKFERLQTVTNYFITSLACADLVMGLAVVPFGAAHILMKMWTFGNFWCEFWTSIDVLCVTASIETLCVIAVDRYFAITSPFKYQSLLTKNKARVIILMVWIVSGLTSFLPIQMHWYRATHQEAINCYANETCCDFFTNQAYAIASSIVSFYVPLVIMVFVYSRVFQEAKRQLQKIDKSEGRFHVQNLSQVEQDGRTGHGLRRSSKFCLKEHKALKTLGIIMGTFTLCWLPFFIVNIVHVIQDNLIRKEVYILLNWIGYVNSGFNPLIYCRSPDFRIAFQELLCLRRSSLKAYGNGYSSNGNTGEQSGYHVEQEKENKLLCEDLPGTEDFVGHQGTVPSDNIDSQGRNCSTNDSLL
In short: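 Cells (CHO, stable ADRB2 overexpression) incubated 18-20hr at 37C; compounds added from DMSO; agonist mix (1nM isoproterenol, 100uM IBMX, 25uM Ro-20-1724) added; 0.5hr RT; d2-cAMP and anti-cAMP-cryptate added; 1hr RT; 665/615 nm read.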

[17] = molecular target: D(2) dopamine receptor (Homo sapiens) (UniProt P14416); assay: Dopamine D2 receptor (DRD2) small molecule agonists, cell-based qHTS assay (AID 1963594); further: nearly all actives have a fitted effect of over 35% in size; further: potency means the concentration at half of the fitted maximal effect
Chain of D(2) dopamine receptor (Homo sapiens) (P14416 whole entry, looked up): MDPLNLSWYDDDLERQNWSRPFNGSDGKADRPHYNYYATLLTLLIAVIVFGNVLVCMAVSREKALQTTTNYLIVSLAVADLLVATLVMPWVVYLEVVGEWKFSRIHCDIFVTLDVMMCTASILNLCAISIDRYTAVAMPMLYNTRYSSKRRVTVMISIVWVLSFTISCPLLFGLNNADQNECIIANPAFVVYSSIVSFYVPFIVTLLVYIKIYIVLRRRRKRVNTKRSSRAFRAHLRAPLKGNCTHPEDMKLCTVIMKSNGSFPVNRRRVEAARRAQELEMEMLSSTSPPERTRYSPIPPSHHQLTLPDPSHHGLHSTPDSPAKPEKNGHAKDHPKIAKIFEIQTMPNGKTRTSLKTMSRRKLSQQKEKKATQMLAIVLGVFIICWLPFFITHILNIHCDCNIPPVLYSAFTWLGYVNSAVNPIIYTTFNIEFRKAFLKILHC
In short: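 cAMP accumulation in DRD2-HEK293 cells measured by HTRF after 1 h detection; compounds added 10 min before NKH477 (200nM […]) forskolin-analogue stimulation, 30 min at room temperature, with Ro20-1724 present at 0.1 mM final.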

[18] = molecular target: D(2) dopamine receptor (Homo sapiens) (UniProt P14416); assay: Dopamine D2 receptor (DRD2) small molecule antagonists, cell-based qHTS assay (AID 1963595; active means well fitted inhibition curve with a large enough effect in the signal ratio in the repeat runs, with a control signal flat; the % refers to the signal ratio)
In short: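 HEK293 cells stably expressing DRD2 were preincubated with 0.1 mM Ro20-1724, then with compound for 10 min at room temperature. Cells were stimulated with 200 nM NKH477 plus 12 nM quinpirole for 30 min, and cAMP was read by HTRF.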

[19] = cAMP Responsive Elements (CRE) small molecule antagonists, cell-based qHTS assay (AID 1963591; active means well fitted inhibition curve with a large enough effect in the signal ratio in the repeat runs, not every such curve was filed as active; the % refers to the signal ratio)
In short: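 Antagonist mode: test compounds are co-incubated with the adenylyl cyclase activator NKH477 (0.25 uM final) on CRE-bla HEK293T cells for 3 h at 37 °C, followed by LiveBLAzer substrate loading.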

[20] = molecular target: Beta-2 adrenergic receptor (Homo sapiens) (UniProt P07550); assay: Adrenergic beta2 receptor (ADRB2) small molecule agonists, cell-based qHTS assay (AID 1963593); further: potency means the concentration at half of the fitted maximal effect;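 on activation: CHO cells stably overexpressing human ADRB2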
In short: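 CHO cells stably over-expressing ADRB2 were plated overnight at 37C, then dosed with compounds plus a stimulation mix containing 100uM IBMX and 25uM Ro-20-1724 for 0.5hr at room temperature. cAMP was measured by HTRF competition, 1hr.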

| SMILES | Potency [1] | Potency [2] | Potency [3] | Potency [4] | Potency [5] | Potency [6] | Potency [7] | Potency [8] | Potency [9] | Potency [10] | Potency [11] | Potency [12] | Potency [13] | Potency [14] | Potency [15] | Potency [16] | Potency [17] | Potency [18] | Potency [19] | Potency [20] |
| --- | --- | --- | --- | --- | --- | --- | --- | --- | --- | --- | --- | --- | --- | --- | --- | --- | --- | --- | --- | --- |
| C=CC(=O)OC | inactive | inactive | inactive | inactive | inactive | inactive | inactive | inactive | inactive | inactive | inactive | inactive | inactive | inactive | inactive | inactive | inactive | inactive |  |  |
| BrCCCCCCBr | inactive | inactive | inactive | inactive | inactive | inactive | 20.4 µM (active) | inactive | inactive | inactive | inactive | inactive | inactive | inactive | inactive |  | inactive |  | inactive | inactive |
| FC(F)C(F)(F)OCC(Cn1cncn1)c1ccc(Cl)cc1Cl (stereo not given) | inactive | inactive | inactive | inactive | inactive | inactive | inactive | inactive | inactive | inactive | inactive | inactive | inactive | inactive |  | inactive |  |  |  |  |
| O=[N+]([O-])c1ccccc1CCl | inactive | inactive | inactive | inactive | inactive | inactive | inactive | inactive | inactive | inactive | inactive | inactive |  | inactive | inactive | inactive | inactive | inactive |  |  |
| C[C@]12CC[C@H]3[C@@H](CCC4=CC(=O)CC[C@@]43C)[C@@H]1CC[C@@H]2C(=O)O | inactive | inactive | inactive | inactive | inactive | inactive | inactive | inactive |  | inactive | inactive | inactive | inactive | inactive |  | inactive |  | inactive |  | inactive |
| COC1=CC(=O)O[C@@H](/C=C/c2ccc3c(c2)OCO3)C1 | inactive | inactive | inactive | inactive | inactive | inactive | inactive | inactive | inactive |  |  | inactive | inactive | inactive |  | inactive | inactive | inactive |  |  |
| O=C(NC(=O)c1c(F)cccc1F)Nc1cc(Cl)c(OC(F)(F)C(F)F)c(Cl)c1 | inactive | inactive | inactive | inactive | inactive | inactive | inactive | inactive | inactive | inactive | inactive | inactive | inactive | inactive | inactive | inactive | inactive | inactive | inactive |  |
| C[C@]12CC[C@H]3[C@@H](CCC4=CC(=O)CC[C@@H]43)[C@@H]1CC[C@@H]2OC(=O)CCc1ccco1 | inactive | inactive | inactive | inactive | inactive | inactive | inactive | inactive | inactive |  | inactive | inactive |  | inactive |  |  |  |  |  | 2.98 µM (active) |
| CC(=O)OC(c1ccccc1)C(Cl)(Cl)Cl (stereo not given) | inactive | inactive | inactive | inactive | inactive | inactive | inactive | inactive | inactive | inactive |  |  | inactive | inactive | inactive | inactive | inactive | inactive | inactive | inactive |
| Clc1ccc2ccccc2c1 | inactive | inactive | inactive | inactive | inactive | inactive | inactive | inactive | inactive | inactive | inactive | inactive | inactive | inactive | inactive |  |  | inactive | inactive |  |
| CC1NCCOC1c1ccccc1 (stereo not given) | inactive | inactive | inactive | inactive | inactive | inactive | inactive | inactive | inactive | inactive |  |  | inactive | inactive | inactive | inactive | 14.1 µM (active) | inactive | inactive | inactive |
| CC(=O)Nc1cc([As](=O)(O)O)ccc1O | inactive | inactive | inactive | inactive | inactive | inactive | inactive | inactive | inactive | inactive |  | inactive | inactive | inactive | inactive |  |  | inactive | inactive |  |
| CC(C)CC(C)N (stereo not given) | inactive | inactive | inactive | inactive | inactive | inactive | inactive | inactive | inactive | inactive |  | inactive | inactive | inactive | inactive |  | inactive | inactive | inactive |  |
| Oc1ccc2[nH]cc(CCCCN3CC=C(c4ccccc4)CC3)c2c1 | inactive | inactive | inactive | inactive | inactive | inactive | inactive | inactive | inactive | inactive | 0.818 µM (active) | inactive | inactive | inactive |  | 26.6 µM (active) |  |  |  |  |
| CN | inactive | inactive | inactive | inactive | inactive | inactive | inactive | inactive | inactive | inactive | inactive | inactive |  | inactive | inactive | inactive |  | inactive | inactive |  |
| C[As+](C)(C)CC(=O)[O-] | inactive | inactive | inactive | inactive | inactive | inactive | inactive | inactive | inactive |  | inactive | inactive |  | inactive | inactive | inactive | inactive |  | inactive |  |
